The term residual activity denotes the signal under treatment as a percentage of the control signal.

Four molecules from ChEMBL document CHEMBL2218924, “A broad activity screen in support of a chemogenomic map for kinase signalling research and drug discovery” (Biochem J, 2013) can be followed below.

The target in assay [1] is T1, Serine/threonine-protein kinase 17A (Homo sapiens) (UniProt Q9UEE5).
T1 sequence (whole entry): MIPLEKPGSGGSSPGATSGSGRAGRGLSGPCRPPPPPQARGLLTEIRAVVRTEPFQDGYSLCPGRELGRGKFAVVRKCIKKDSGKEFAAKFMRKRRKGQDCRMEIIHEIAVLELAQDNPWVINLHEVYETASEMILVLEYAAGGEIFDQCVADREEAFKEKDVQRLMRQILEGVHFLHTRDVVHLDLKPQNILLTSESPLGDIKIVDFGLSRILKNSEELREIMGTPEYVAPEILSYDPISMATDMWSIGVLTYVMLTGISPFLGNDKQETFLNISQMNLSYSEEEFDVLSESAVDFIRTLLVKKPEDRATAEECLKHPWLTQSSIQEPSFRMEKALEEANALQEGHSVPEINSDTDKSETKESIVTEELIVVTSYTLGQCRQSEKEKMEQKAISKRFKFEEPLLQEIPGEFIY
To be noted: at 10 µM.

Assay [2] addresses T2, Dual specificity tyrosine-phosphorylation-regulated kinase 2 (Homo sapiens) (UniProt Q92630).
T2 sequence (whole entry): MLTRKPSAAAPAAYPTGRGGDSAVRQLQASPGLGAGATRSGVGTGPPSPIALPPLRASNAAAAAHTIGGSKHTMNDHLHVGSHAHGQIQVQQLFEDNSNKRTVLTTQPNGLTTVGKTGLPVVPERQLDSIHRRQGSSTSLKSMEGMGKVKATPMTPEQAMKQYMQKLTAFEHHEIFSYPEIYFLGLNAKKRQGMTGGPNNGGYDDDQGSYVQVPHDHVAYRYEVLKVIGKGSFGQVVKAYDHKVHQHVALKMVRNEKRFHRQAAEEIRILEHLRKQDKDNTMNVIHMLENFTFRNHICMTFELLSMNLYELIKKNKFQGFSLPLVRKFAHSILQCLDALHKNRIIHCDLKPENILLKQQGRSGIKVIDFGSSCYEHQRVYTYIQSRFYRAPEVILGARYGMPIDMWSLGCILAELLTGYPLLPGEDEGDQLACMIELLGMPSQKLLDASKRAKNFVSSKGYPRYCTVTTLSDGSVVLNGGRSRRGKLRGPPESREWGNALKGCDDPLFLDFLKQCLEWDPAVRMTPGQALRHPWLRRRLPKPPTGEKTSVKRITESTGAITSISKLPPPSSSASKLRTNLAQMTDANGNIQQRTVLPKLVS
The note with it: at 1 µM.

Assay [3] has as its target T2, Dual specificity tyrosine-phosphorylation-regulated kinase 2 (Homo sapiens). The note with it: at 10 µM.
The target in assay [4] is T3, Ephrin type-A receptor 3 (Homo sapiens) (UniProt P29320).
T3 sequence (whole entry): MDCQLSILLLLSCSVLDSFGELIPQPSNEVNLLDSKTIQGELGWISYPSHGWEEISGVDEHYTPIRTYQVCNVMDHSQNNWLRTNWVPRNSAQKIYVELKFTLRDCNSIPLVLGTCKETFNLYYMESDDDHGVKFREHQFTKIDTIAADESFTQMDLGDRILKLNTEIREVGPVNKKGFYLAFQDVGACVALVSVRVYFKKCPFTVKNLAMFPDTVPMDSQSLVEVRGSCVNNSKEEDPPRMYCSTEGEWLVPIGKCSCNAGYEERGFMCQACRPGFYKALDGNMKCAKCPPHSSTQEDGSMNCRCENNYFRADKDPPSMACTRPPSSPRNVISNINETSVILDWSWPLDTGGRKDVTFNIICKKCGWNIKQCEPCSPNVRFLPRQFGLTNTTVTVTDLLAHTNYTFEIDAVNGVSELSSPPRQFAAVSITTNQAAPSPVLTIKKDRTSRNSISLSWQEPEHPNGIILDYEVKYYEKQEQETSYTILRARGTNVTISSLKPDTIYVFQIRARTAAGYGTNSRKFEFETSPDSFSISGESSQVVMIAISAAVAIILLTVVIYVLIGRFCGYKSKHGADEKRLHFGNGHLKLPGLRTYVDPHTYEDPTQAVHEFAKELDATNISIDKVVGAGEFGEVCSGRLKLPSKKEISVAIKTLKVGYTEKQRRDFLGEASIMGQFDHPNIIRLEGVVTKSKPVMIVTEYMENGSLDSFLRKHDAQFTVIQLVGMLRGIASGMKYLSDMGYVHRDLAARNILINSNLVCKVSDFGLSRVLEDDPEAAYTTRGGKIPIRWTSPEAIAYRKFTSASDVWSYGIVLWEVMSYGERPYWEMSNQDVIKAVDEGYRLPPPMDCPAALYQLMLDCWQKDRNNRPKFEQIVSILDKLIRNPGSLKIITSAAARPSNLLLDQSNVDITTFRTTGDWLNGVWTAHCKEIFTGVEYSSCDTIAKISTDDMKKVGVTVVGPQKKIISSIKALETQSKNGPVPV
The note with it: at 1 µM.

Assay [5] deals with T3, Ephrin type-A receptor 3 (Homo sapiens). To be noted: at 10 µM.
The target in assay [6] is Ephrin type-A receptor 7 (Homo sapiens) (UniProt Q15375). The note with it: at 1 µM.
Sequence of Ephrin type-A receptor 7 (Homo sapiens) (Q15375 28-998 limits assumed): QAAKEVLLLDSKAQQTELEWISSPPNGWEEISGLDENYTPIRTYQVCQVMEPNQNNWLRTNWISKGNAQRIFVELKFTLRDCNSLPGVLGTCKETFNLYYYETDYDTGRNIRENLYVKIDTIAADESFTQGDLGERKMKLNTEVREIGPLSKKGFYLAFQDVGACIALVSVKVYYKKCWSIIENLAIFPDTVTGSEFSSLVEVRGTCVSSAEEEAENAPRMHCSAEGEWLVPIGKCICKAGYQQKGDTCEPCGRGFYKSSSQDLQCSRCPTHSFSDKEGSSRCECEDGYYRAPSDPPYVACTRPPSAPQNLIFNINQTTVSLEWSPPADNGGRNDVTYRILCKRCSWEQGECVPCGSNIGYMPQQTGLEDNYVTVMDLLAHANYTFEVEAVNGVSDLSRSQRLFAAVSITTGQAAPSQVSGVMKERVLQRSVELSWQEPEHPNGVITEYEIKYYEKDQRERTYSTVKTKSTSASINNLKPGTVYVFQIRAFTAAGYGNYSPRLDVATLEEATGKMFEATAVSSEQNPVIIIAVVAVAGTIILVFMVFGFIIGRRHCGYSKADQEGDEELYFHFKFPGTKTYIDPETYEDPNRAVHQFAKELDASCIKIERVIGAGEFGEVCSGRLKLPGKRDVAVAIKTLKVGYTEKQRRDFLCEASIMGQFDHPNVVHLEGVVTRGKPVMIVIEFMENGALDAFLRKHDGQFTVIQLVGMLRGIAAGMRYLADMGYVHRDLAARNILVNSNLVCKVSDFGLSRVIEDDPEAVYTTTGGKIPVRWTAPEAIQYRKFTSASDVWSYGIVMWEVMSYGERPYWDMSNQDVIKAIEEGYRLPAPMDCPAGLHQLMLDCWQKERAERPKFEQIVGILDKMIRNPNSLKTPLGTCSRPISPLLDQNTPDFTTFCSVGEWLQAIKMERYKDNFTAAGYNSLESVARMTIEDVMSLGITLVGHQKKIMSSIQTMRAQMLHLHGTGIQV
Assay [7] has the same target. The note with it: at 10 µM.
Assay [8] addresses T4, Ephrin type-A receptor 8 (Homo sapiens) (UniProt P29322).
T4 sequence (whole entry): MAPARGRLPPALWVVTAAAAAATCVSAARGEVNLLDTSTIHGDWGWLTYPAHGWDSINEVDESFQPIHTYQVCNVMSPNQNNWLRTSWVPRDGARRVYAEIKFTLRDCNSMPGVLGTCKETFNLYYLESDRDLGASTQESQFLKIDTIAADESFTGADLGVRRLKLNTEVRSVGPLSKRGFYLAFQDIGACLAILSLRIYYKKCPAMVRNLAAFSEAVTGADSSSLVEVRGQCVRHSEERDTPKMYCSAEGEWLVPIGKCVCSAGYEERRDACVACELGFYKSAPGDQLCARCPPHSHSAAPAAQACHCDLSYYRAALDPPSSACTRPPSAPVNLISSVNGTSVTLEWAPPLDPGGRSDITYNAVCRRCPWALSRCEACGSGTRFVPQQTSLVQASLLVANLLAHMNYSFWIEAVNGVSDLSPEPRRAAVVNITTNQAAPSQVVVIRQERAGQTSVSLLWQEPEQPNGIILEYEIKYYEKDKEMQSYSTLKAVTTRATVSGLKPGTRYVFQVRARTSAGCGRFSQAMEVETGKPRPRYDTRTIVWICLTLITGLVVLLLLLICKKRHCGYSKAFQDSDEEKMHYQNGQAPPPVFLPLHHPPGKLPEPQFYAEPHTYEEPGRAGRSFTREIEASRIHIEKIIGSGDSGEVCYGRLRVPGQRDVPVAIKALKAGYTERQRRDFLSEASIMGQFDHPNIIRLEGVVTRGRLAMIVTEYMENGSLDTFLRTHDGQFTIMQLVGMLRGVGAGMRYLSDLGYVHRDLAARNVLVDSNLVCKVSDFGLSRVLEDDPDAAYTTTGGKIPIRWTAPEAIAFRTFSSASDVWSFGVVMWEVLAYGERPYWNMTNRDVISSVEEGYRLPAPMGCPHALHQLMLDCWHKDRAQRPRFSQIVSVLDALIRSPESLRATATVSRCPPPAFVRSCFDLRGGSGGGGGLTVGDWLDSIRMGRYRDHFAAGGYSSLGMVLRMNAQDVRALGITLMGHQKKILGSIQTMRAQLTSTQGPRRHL
The note with it: at 1 µM.

Assay [9] has as its target T4, Ephrin type-A receptor 8 (Homo sapiens). To be noted: at 10 µM.
Assay [10] deals with T5, Ephrin type-A receptor 1 (Homo sapiens) (UniProt P21709).
T5 sequence (whole entry): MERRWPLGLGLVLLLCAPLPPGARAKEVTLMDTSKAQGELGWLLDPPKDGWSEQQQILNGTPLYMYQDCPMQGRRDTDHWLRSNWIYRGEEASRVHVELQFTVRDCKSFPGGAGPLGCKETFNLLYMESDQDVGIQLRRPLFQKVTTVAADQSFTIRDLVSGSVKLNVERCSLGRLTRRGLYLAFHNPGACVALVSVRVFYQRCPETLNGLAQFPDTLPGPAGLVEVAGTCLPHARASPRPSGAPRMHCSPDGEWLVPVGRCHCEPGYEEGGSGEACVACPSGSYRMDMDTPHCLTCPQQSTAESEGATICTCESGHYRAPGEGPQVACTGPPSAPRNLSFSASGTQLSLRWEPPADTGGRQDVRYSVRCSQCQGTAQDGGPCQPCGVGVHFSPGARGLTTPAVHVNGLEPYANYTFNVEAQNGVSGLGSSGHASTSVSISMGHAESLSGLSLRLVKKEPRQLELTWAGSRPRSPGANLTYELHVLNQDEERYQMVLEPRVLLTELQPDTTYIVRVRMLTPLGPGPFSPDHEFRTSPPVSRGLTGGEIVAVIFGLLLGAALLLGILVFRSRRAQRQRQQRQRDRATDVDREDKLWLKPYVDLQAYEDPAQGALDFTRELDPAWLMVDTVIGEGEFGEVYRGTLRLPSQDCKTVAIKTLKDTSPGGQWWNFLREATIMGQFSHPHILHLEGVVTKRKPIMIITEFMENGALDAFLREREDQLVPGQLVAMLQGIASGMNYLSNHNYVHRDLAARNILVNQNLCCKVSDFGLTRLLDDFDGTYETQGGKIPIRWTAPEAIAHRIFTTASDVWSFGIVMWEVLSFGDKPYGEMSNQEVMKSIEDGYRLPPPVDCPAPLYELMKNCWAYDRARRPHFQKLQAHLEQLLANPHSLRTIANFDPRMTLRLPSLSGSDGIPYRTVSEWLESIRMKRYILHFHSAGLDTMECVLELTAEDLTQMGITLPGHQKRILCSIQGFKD
To be noted: at 1 µM.

Assay [11] addresses T5, Ephrin type-A receptor 1 (Homo sapiens). To be noted: at 10 µM.
The target of assay [12] is Ephrin type-A receptor 2 (Homo sapiens) (UniProt P29317). To be noted: at 1 µM.
Sequence of Ephrin type-A receptor 2 (Homo sapiens) (P29317 whole entry): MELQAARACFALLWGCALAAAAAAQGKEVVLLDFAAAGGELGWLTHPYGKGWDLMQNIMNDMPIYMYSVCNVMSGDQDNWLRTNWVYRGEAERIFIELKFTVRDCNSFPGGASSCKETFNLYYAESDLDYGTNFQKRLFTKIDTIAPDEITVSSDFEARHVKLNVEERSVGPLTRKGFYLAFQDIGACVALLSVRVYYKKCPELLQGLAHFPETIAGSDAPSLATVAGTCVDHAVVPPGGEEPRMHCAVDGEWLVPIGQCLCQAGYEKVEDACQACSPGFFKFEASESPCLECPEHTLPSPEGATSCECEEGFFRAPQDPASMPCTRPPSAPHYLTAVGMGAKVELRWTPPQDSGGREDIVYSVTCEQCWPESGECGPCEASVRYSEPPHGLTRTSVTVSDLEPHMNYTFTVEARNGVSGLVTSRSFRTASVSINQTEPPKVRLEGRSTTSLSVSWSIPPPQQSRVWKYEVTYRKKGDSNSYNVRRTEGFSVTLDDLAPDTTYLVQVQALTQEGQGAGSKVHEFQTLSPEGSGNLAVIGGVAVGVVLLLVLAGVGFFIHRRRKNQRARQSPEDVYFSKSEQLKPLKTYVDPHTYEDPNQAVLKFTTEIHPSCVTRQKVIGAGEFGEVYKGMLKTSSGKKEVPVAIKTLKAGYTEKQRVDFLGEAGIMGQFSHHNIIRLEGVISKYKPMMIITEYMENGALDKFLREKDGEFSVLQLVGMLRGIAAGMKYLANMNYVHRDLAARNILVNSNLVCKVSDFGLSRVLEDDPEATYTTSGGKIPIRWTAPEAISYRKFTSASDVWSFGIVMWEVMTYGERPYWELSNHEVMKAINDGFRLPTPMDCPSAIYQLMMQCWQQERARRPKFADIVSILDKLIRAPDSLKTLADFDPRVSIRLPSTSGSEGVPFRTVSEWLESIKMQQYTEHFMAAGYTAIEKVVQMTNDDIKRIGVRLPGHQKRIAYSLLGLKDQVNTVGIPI
The target is the same in assay [13]. To be noted: at 10 µM.
Assay [14] addresses Ephrin type-A receptor 4 (Homo sapiens) (UniProt P54764). To be noted: at 1 µM.
Assay [15] shares this target. The note with it: at 10 µM.
Assay [16] deals with Ephrin type-A receptor 5 (Homo sapiens) (UniProt P54756). The note with it: at 1 µM.
Sequence of Ephrin type-A receptor 5 (Homo sapiens) (P54756 whole entry): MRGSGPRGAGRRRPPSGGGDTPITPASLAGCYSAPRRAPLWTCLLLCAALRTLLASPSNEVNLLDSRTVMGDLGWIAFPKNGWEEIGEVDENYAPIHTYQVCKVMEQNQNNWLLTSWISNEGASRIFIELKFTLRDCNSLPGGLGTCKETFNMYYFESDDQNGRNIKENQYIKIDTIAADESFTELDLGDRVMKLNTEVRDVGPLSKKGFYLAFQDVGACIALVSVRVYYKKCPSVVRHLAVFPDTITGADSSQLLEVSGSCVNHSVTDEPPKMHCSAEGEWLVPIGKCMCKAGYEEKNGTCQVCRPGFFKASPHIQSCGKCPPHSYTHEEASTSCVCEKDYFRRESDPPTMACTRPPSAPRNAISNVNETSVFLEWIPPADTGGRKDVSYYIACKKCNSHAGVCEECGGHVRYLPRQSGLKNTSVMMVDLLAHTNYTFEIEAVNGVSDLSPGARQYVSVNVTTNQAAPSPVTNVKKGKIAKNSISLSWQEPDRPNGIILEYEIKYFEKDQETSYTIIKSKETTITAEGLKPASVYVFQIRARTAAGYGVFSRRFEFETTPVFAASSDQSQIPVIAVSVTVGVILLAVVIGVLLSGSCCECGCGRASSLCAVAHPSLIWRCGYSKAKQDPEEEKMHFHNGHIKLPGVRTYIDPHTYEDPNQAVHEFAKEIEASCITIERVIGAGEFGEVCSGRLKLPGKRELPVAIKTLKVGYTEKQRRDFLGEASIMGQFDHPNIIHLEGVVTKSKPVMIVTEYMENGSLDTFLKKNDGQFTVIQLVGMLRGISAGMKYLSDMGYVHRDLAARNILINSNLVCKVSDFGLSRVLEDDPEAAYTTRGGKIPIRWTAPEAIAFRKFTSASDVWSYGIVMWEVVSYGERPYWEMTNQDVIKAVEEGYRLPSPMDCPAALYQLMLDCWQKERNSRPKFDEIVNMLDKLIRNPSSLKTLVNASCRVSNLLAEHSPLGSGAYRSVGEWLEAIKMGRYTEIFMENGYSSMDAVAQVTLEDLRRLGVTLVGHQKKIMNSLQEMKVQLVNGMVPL
For assay [17] the target is unchanged. The note with it: at 10 µM.
Assay [18] has as its target T6, Ephrin type-B receptor 1 (Homo sapiens) (UniProt P54762).
T6 sequence (whole entry): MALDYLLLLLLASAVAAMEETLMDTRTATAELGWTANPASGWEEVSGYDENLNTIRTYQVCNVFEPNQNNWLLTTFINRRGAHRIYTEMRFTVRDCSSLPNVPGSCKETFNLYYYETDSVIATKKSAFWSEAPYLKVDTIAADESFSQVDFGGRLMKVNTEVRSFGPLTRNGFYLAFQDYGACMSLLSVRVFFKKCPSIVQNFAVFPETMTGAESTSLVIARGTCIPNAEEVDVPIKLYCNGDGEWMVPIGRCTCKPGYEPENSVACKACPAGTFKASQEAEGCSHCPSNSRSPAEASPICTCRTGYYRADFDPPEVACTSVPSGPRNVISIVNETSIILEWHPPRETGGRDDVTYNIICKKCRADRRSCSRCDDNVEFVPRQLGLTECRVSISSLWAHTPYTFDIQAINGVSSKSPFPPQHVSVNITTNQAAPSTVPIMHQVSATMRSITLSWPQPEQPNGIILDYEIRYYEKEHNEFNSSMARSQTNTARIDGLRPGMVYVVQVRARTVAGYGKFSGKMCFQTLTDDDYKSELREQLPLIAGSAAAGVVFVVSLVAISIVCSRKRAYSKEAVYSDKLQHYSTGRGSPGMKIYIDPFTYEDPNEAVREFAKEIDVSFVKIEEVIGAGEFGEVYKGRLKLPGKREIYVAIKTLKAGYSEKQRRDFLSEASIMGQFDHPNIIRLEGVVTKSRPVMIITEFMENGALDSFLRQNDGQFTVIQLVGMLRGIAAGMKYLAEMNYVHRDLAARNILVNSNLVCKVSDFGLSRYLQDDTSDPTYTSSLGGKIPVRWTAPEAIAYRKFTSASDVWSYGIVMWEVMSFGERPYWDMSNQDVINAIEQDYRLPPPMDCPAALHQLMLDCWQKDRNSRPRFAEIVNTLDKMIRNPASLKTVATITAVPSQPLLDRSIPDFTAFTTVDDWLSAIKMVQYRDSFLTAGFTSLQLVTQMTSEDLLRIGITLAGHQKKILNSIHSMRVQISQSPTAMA
The note with it: at 1 µM.

Sequence of Ephrin type-A receptor 4 (Homo sapiens) (P54764 whole entry): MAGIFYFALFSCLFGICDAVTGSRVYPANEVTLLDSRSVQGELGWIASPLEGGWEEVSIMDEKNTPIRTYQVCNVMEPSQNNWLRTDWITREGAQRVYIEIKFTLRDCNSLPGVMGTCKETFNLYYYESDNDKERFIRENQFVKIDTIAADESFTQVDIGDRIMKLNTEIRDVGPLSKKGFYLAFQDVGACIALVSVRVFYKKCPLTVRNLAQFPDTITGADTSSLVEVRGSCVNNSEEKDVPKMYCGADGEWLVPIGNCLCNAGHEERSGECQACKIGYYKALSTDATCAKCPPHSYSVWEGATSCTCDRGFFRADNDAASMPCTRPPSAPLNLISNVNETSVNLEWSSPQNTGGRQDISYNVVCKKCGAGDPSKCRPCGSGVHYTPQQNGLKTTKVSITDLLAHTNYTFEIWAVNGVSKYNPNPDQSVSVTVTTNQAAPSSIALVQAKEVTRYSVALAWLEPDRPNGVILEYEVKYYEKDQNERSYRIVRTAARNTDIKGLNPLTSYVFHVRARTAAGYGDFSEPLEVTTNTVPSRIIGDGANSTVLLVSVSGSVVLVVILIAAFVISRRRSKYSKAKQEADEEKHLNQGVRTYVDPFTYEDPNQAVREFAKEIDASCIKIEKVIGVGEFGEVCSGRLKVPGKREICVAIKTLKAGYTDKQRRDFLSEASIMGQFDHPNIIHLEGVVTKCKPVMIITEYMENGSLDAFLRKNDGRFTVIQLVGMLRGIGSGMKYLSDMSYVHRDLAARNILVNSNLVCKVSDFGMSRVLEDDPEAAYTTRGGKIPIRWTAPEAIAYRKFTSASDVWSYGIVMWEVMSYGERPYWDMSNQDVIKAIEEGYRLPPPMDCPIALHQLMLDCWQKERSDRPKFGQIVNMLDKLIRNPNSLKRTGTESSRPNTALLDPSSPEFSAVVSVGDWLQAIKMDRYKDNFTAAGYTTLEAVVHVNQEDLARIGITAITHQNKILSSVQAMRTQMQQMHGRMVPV

In the case of `N#CCCc1ccc2c(c1)-c1[nH]c3ccc([N+](=O)[O-])cc3c1CC(=O)N2`, the residual activity in assay [1] came out at 3%; in [2], 28%; in assay [3], 12%; in assay [4], 77%; in [5] it was 43%; in [6], 79%. Further, the residual activity came to 56% in [7], 77% in assay [8] and 69% in assay [9].

On to `COc1ccc(C(=O)Nc2sc3c(c2C(N)=O)CCCC3)cc1OC`, for which the residual activity in assay [1] came to 111%; in [2] it was 98%; in assay [3], 90%; in assay [10], 92%; in assay [11], 111%; in [12], 109%. Also, the residual activity in assay [13] amounted to 107%; in [4] it was 110%; in assay [5], 89%; in assay [14], 112%; in [15], 95%; in assay [16], 94%. The residual activity in assay [17] came to 108%; in assay [6], 92%; in assay [7] it was 87%; in [8], 107%; in assay [9], 85%; in [18], 83%.

On to `Cc1nc2cc3nc(-c4cccs4)cnc3cc2n1C`, for which the residual activity in assay [1] amounted to 14%; in assay [2] it was 108%; in [3] it was 87%; in assay [10], 111%; in assay [11] it was 121%; in [12], 110%. In addition, the residual activity turned out to be 105% in assay [13]; 127% in assay [4]; 94% in [5]; 115% in assay [14]; 96% in assay [15]; 107% in assay [16]. For the same molecule, the residual activity was 114% in assay [17]; 104% in [6]; 90% in assay [7]; 111% in [8]; 96% in [9]; 103% in assay [18].

For the molecule `Nc1n[nH]c2nnc(-c3c(-c4ccccc4)nn4ccccc34)cc12`, the residual activity is 117% in assay [1]; 94% in assay [2]; 88% in assay [3]; 96% in assay [10]; 66% in assay [11]; 91% in assay [12]. Besides, the residual activity in assay [13] stood at 95%; in assay [4], 94%; in assay [5] it was 93%; in assay [14], 104%; in [15], 100%; in [16], 91%. Moreover, the residual activity was 94% in [17]; 91% in [6]; 83% in assay [7]; 91% in assay [8]; 80% in [9]; 98% in [18].
